NS1 function inh: qHTS Assay for Inhibitors of Influenza NS1 Protein Function. Potency, µM (highest dose often 46.1 µM), without a hit: at the top dose activity, positive = more growth. 270,000 tested, 0.4% active. AID 2326, 2010; note: potency is the fitted concentration of half-maximal effect; actives are rising curves; nearly all actives have a fitted effect of over 50% in size
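OD600 was taken as the measure of yeast growth restored by compound in an NS1-expressing S. cerevisiae strain. Cells had been washed out of glucose medium and diluted 1:100 into galactose -URA medium, pH 6.0.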
Pf growth 48h: Primary qHTS for delayed death inhibitors of the malarial parasite plastid, 48 hour incubation; 310,000 tested, 5.9% active; Potency, µM (doses to about 28.7 µM), for inactives: at the top dose activity change, negative = inhibition, usual class: inhibitors; P. falciparum luciferase growth in erythrocytes, 48 h; AID 504832, 2011; active = well fitted inhibition curve with a large enough effect; inconclusive = small, poorly fitted or top-dose-only effect, or another doubt; inactive = no such curve, though single readings can be large or run the other way; note: potency is the fitted concentration of half-maximal effect; % is set by controls: 0 for no effect and ±100 for the full control effect
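Parasite viability was followed by luminescence of a genomically integrated firefly luciferase. Cultures held 0.1% parasitemia at 2% hematocrit (final), incubated under 5% CO2 at 37 C.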
Shiga inhibitor: A qHTS for Small Molecule Inhibitors of Shiga Toxin; Vero cells, Shiga toxin protein synthesis inhibition reporter; 290,000 tested, 9.2% active; inhibition, % at 38.7 µM; in the data active = inhibition mostly above about 28%, no sharp cut-off; inactive = mostly below about 43%; note: 0% is about no effect
Pf growth 96h: Primary qHTS for delayed death inhibitors of the malarial parasite plastid, 96 hour incubation; Potency, µM (highest dose often 28.7 µM), without a hit: top-dose activity change, negative = inhibition, usual class: inhibitors; AID 504834, 2011; 320,000 tested, 6.9% active; P. falciparum luciferase reporter growth, 96 h; active = well fitted inhibition curve with a large enough effect; inconclusive = small, poorly fitted or top-dose-only effect, or another doubt; inactive = no such curve, though single readings can be large or run the other way; note: potency is the fitted concentration of half-maximal effect; % is set by controls: 0 for no effect and ±100 for the full control effect
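Compounds incubated with erythrocytes infected by luciferase-expressing P. falciparum (2% hematocrit, 0.05% parasitemia final) for 96 hours, 37 C in 5% CO2. Growth inhibition scored as decreased luciferase luminescence.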
CHX counter-1: Cycloheximide Counterscreen for Small Molecule Inhibitors of Shiga Toxin; max response, %; 300,000 tested, 12% active; AID 2314, 2010; cell reporter, cycloheximide protein synthesis inhibition counterscreen; in the data active = max response mostly above about 13%, no sharp cut-off; inactive = mostly below about 14%; note: read at 38.3 µM for the half of the compounds with a filed dose; 0% is about no effect
SARS PLP yeast: qHTS of Yeast-based Assay for SARS-CoV PLP; S. cerevisiae expressing SARS-CoV PLpro, growth rescue; Potency, µM (highest dose often 32.9 µM), for the others: top-dose activity, positive = growth rescue, usual class: activators; 330,000 tested, 0.19% active; AID 485353, 2010; note: potency is the fitted concentration of half-maximal effect; 0% is about no effect; nearly all actives have a fitted effect of over 55% in size
CHX counter-2: Cycloheximide Counterscreen for Small Molecule Inhibitors of Shiga Toxin (Confirmatory) | shares compounds with Shiga inhibitor | Cycloheximide counterscreen, protein synthesis reporter, Shiga toxin assay | 510 tested, 3% active | Potency, µM (series often up to 38.3 µM), without a hit: top-dose activity (activation), most hits filed as activators; note: potency is the fitted concentration of half-maximal effect; 0% is about no effect
* hit, by the source's call; [ ] = another dose, or the depositor's remark. Rows were chosen to be rich in hits. Some 21% of all compounds tested hit in one or more screens of this group. Unless noted, calls come from the whole dose curve.

`C=CCOC(=O)C1=C(C)OC(N)=C(C(=O)OCC)C12C(=O)N(CC(N)=O)c1ccccc12` (stereo not drawn) gave NS1 function inh -1%, Pf growth 48h -1%, Shiga inhibitor 33*, Pf growth 96h 13µM*, CHX counter-1 6, SARS PLP yeast 3% and CHX counter-2 -2%.
`COc1cc(OC)cc(C(=O)NC(C)CNc2ccc(Cl)cc2[N+](=O)[O-])c1` (stereo not drawn) gave NS1 function inh -1%, Pf growth 48h -13%, Shiga inhibitor 1, Pf growth 96h 23%, CHX counter-1 2 and SARS PLP yeast -2%.
CN(C)S(=O)(=O)c1ccc(C(=O)OCC(=O)c2ccc3c(c2)NC(=O)CO3)cc1 was read as NS1 function inh 0%, Pf growth 48h -1%, Shiga inhibitor 42*, Pf growth 96h -2%, CHX counter-1 2, SARS PLP yeast 1% and CHX counter-2 -3%.
For CC(Oc1ccc(F)cc1Br)c1nc2ccccc2c(=O)[nH]1 (stereo not drawn) the results were NS1 function inh -32%, Pf growth 48h 9.3µM*, Shiga inhibitor 71*, Pf growth 96h inconclusive, CHX counter-1 -2, SARS PLP yeast -7% and CHX counter-2 inconclusive.
Screening S=C(NCc1cccnc1)c1ccccc1 returned NS1 function inh 1%, Pf growth 48h -3%, Shiga inhibitor -4, Pf growth 96h 51%, CHX counter-1 -3 and SARS PLP yeast -2%.
`COCC(=O)N1CCC(Oc2ccc(C(=O)N(C)C3CCCCC3)cc2)CC1` gave NS1 function inh 6%, Pf growth 48h 5%, Shiga inhibitor -3, Pf growth 96h -19%, CHX counter-1 -4 and SARS PLP yeast 15%.
COC(=O)c1ccccc1NC(=O)N1CCN(Cc2ccco2)CC1 was read as Pf growth 48h 56%, Shiga inhibitor 14, Pf growth 96h -48%[1.15 µM], CHX counter-1 6 and SARS PLP yeast -2%.
`COc1cc2cc(C#N)c(SCC(=O)N3CCOCC3)nc2cc1OC` gave NS1 function inh -2%, Pf growth 48h 55%, Shiga inhibitor -1, Pf growth 96h inconclusive, CHX counter-1 3 and SARS PLP yeast -26%.
O=C(CCN1C(=O)c2cccc3cccc(c23)C1=O)NC1CCS(=O)(=O)C1 (stereo not drawn) was read as NS1 function inh -1%, Pf growth 48h 51%, Shiga inhibitor 75*, Pf growth 96h 64%, CHX counter-1 9, SARS PLP yeast 2% and CHX counter-2 0%.
For Cc1ccc([N+](=O)[O-])cc1NC(=O)CSc1nncn1-c1ccccn1 the results were NS1 function inh -11%, Pf growth 48h 8%, Shiga inhibitor 98*, Pf growth 96h 108%, CHX counter-1 -3, SARS PLP yeast -1% and CHX counter-2 -2%.
Screening CCOc1ccc(CN2CCN(Cc3cc4ccccc4o3)CC2CCO)cc1 (stereo not drawn) returned NS1 function inh 1%, Pf growth 48h -26%, Pf growth 96h inconclusive, CHX counter-1 8, SARS PLP yeast 1% and CHX counter-2 -1%.
Cc1ccc2c(c1)N(CC(=O)N1CCCC1)C(=O)CO2 was read as NS1 function inh 16%, Pf growth 48h 27%, Shiga inhibitor 35*, Pf growth 96h 24%, CHX counter-1 3, SARS PLP yeast 1% and CHX counter-2 -1%.
For C=CCn1c(-c2ccc(OC)c(OC)c2)cs/c1=N\c1ccccn1 the results were NS1 function inh -54%, Pf growth 48h inconclusive, Shiga inhibitor 29*, Pf growth 96h 2%, CHX counter-1 8, SARS PLP yeast inconclusive and CHX counter-2 5%.
For CCOC(=O)Cc1csc(NC(=O)CSc2ncnc3c2cnn3-c2ccc(OC)cc2)n1 the results were NS1 function inh -8%, Pf growth 48h 9.3µM*, Shiga inhibitor 81*, Pf growth 96h inconclusive, CHX counter-1 19, SARS PLP yeast 2% and CHX counter-2 inconclusive.
Cc1ccccc1/C=C1\C(=O)Nc2ccc(F)cc21 was read as NS1 function inh -10%, Pf growth 48h 5%, Shiga inhibitor -9, Pf growth 96h 9%, CHX counter-1 -2 and SARS PLP yeast -5%.
`O=C(NCCc1ccccc1)C1CCCN1S(=O)(=O)c1ccccc1` (stereo not drawn) gave Pf growth 48h 13%, Shiga inhibitor 22*, Pf growth 96h -4%, CHX counter-1 8, SARS PLP yeast 3% and CHX counter-2 4%.
Screening Cc1cc(C)cc(-n2ccnc2SCC(=O)Nc2nccs2)c1 returned NS1 function inh -7%, Pf growth 48h 23%, Shiga inhibitor -6, Pf growth 96h 35%, CHX counter-1 1 and SARS PLP yeast 2%.
Cc1cccc(C(=O)Nc2nnc(SCC(=O)NC3CC3)s2)c1 was read as NS1 function inh 3%, Pf growth 48h 72%, Shiga inhibitor 53*, Pf growth 96h inconclusive, CHX counter-1 -3, SARS PLP yeast 4% and CHX counter-2 inconclusive.
For COc1cc(C(=O)N(C)CC(=O)Nc2cccc(F)c2)ccc1OCc1ccccc1 the results were Pf growth 48h -4%, Pf growth 96h -25% and SARS PLP yeast 1%.
Screening Cc1ccc(Cn2c(SCC(C)C)nc3c2c(=O)n(C)c(=O)n3C)cc1 returned NS1 function inh -47%, Pf growth 48h 3.7µM*, Shiga inhibitor 9, CHX counter-1 2 and SARS PLP yeast 4%.
For COc1ccc(CNC(=O)CN(C(=O)c2csnn2)c2ccc3c(c2)OCCO3)cc1 the results were NS1 function inh 15%, Pf growth 48h 13%, Shiga inhibitor 43*, Pf growth 96h 41%, CHX counter-1 9, SARS PLP yeast 5% and CHX counter-2 4%.
CCOC(=O)c1c(C2COc3ccccc3O2)csc1NC(=O)c1ccco1 (stereo not drawn) was read as NS1 function inh 0%, Pf growth 48h inconclusive, Shiga inhibitor 26*, CHX counter-1 -1, SARS PLP yeast -5% and CHX counter-2 -4%.
COc1ccc(C(c2nnnn2C2CCCC2)N2CCC(C(N)=O)CC2)c(OC)c1 (stereo not drawn) was read as NS1 function inh -11%, Pf growth 48h inconclusive, Shiga inhibitor -15, Pf growth 96h inconclusive, CHX counter-1 2 and SARS PLP yeast 2%.
Screening CCc1ccc(NC(=O)c2cnc(N3CCN(c4ccccn4)CC3)c3ccccc23)cc1 returned Pf growth 48h inconclusive, Shiga inhibitor 50*, Pf growth 96h 13µM*, CHX counter-1 13, SARS PLP yeast -2% and CHX counter-2 2%.
Screening CCOc1ccc2nc(SCC(=O)c3ccc(C)s3)sc2c1 returned NS1 function inh 3%, Shiga inhibitor 2, Pf growth 96h 6%, CHX counter-1 1 and SARS PLP yeast 7%.

Compound activity from PubChem.
